Source: the supplement of paper PMC10849652
Targets with a hit are over-represented here; the source holds about 7,900 in all. About 0.6% of all pairs of compound and target were hits. A number with no mark means an inactive call.

Assays:
Assay in all cases: log2 fold change, soluble protein after heating vs DMSO (PISA); higher = thermal stabilisation; K562 cells, 10 uM, 30 min; active = over 0.2 and 3.5 SD of the protein, either way, in both replicates (recomputed)
bafetinib = compound: Cc1ccc(NC(=O)c2ccc(CN3CC[C@H](N(C)C)C3)c(C(F)(F)F)c2)cc1Nc1nccc(-c2cncnc2)n1 [bafetinib]
Summary of the method: (§1)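 Thermal stability values are relative to control samples and come from duplicates. They are expressed as log2 fold changes. For measurement, K562 cells (2×10^6 cells/mL) received 10 μM compound for 30 min, and aliquots were heated for 3 min over 48°C-58°C, pooled, and extracted at 4°C in PBS with 0.5% NP-40. Soluble protein, the supernatant after 21,000xg for 90 min, was quantified by TMTpro 16plex LC-MS/MS with equalised channel sums.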

[1] = compound: Cc1cccc(CC(=O)N2CCc3c2ccc(-c2cn(C)c4ncnc(N)c24)c3F)n1
Summary of the method: as §1

nilotinib = compound: Cc1cn(-c2cc(NC(=O)c3ccc(C)c(Nc4nccc(-c5cccnc5)n4)c3)cc(C(F)(F)F)c2)cn1 [nilotinib]
Summary of the method: as §1

[2] = compound: Cc1nc(Nc2n[nH]c3c2CN(C(=O)N[C@H](CN(C)C)c2ccccc2)C3(C)C)c2sccc2n1
Summary of the method: as §1

dasatinib = compound: Cc1nc(Nc2ncc(C(=O)Nc3c(C)cccc3Cl)s2)cc(N2CCN(CCO)CC2)n1 [dasatinib]
Summary of the method: as §1

[3] = compound: Cc1ncc(-c2ccnc(Nc3ccc(S(C)(=O)=O)cc3)n2)n1C(C)C
Summary of the method: as §1

[4] = compound: Cn1cc(-c2ccc3c(c2)CCN3C(=O)Cc2cccc(C(F)(F)F)c2)c2c(N)ncnc21
Summary of the method: as §1

[5] = compound: Cn1cc(-c2ccc3nnc(C(F)(F)c4ccc5ncccc5c4)n3n2)cn1
Summary of the method: as §1

tipifarnib = compound: Cn1cncc1[C@@](N)(c1ccc(Cl)cc1)c1ccc2c(c1)c(-c1cccc(Cl)c1)cc(=O)n2C [tipifarnib]
Summary of the method: as §1

mubritinib = compound: FC(F)(F)c1ccc(/C=C/c2nc(COc3ccc(CCCCn4ccnn4)cc3)co2)cc1 [mubritinib]
Summary of the method: as §1

[6] = compound: NC(=O)Nc1cc(-c2cccc(F)c2)sc1C(=O)N[C@H]1CCCNC1
Summary of the method: as §1

[7] = compound: NC(=O)c1cnc(N[C@@H]2CCCC[C@@H]2N)nc1Nc1cccc(-n2nccn2)c1
Summary of the method: as §1

[8] = compound: NC1(c2ccc(-c3nc4ccn5c(=O)[nH]nc5c4cc3-c3ccccc3)cc2)CCC1
Summary of the method: as §1

[9] = compound: NCC(=O)Nc1ccc(-n2nc(C(F)(F)F)cc2-c2ccc3c(ccc4ccccc43)c2)cc1
Summary of the method: as §1

entinostat = compound: Nc1ccccc1NC(=O)c1ccc(CNC(=O)OCc2cccnc2)cc1 [entinostat]
Summary of the method: as §1

vorinostat = compound: O=C(CCCCCCC(=O)Nc1ccccc1)NO [vorinostat]
Summary of the method: as §1

citarinostat = compound: O=C(CCCCCCNC(=O)c1cnc(N(c2ccccc2)c2ccccc2Cl)nc1)NO [citarinostat]
Summary of the method: as §1

silmitasertib = compound: O=C(O)c1ccc2c(c1)nc(Nc1cccc(Cl)c1)c1ccncc12 [silmitasertib]
Summary of the method: as §1

[10] = compound: O=C1NC(=O)C(c2cnc3ccccn23)=C1c1cn2c3c(cc(F)cc13)CN(C(=O)N1CCCCC1)CC2
Summary of the method: as §1

[11] = compound: c1cc(OCCN2CCCCC2)cc(-c2n[nH]c3ccc(-c4nnc[nH]4)cc23)c1
Summary of the method: as §1

Chain of UniProt Q9UBS8 (Q9UBS8 whole entry, looked up): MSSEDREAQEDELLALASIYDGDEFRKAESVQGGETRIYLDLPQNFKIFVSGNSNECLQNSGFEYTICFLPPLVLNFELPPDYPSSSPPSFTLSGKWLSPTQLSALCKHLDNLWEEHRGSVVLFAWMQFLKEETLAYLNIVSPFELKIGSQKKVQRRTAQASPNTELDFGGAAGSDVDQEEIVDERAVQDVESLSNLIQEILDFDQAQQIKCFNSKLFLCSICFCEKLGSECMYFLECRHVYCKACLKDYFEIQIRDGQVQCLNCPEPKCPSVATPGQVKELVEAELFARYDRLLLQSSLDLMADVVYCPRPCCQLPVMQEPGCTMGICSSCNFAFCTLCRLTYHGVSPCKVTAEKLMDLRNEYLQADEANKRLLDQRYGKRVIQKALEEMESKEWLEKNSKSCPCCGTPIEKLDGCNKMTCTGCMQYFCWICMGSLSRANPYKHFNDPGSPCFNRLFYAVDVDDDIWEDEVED
Chain of UniProt Q14498 (Q14498 whole entry, looked up): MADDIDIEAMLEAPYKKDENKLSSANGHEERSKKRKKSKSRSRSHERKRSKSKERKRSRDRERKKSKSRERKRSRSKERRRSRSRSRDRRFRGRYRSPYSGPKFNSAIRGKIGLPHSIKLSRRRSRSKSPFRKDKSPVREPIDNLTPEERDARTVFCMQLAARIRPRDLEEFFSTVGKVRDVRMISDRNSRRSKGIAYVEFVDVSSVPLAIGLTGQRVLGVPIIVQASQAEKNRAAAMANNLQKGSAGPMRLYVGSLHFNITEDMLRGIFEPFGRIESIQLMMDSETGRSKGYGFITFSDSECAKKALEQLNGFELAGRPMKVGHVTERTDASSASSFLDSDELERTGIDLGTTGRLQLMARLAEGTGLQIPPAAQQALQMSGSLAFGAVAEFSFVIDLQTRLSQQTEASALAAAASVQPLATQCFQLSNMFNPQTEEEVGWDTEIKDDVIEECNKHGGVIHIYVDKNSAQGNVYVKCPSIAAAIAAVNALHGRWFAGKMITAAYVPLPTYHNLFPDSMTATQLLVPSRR
Chain of UniProt Q5TA31 (Q5TA31 whole entry, looked up): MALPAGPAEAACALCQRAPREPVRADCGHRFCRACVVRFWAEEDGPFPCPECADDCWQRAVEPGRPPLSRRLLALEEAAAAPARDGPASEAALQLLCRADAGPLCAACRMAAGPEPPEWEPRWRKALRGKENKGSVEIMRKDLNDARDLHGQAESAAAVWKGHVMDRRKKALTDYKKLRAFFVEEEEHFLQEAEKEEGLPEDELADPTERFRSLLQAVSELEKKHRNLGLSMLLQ
Chain of UniProt Q96ER3 (Q96ER3 whole entry, looked up): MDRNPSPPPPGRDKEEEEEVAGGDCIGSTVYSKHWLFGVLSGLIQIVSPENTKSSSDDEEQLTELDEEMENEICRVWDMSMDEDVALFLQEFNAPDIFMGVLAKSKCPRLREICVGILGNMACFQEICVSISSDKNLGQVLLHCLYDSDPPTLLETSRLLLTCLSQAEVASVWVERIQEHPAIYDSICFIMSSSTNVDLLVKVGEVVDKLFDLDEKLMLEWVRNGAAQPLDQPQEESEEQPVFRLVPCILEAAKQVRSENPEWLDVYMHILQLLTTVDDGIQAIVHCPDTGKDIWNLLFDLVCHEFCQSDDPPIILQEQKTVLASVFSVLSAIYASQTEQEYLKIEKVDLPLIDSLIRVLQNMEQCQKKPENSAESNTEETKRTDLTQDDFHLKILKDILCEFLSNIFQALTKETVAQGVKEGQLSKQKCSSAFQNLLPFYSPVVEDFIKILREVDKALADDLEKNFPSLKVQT
Chain of UniProt Q96T51 (Q96T51 whole entry, looked up): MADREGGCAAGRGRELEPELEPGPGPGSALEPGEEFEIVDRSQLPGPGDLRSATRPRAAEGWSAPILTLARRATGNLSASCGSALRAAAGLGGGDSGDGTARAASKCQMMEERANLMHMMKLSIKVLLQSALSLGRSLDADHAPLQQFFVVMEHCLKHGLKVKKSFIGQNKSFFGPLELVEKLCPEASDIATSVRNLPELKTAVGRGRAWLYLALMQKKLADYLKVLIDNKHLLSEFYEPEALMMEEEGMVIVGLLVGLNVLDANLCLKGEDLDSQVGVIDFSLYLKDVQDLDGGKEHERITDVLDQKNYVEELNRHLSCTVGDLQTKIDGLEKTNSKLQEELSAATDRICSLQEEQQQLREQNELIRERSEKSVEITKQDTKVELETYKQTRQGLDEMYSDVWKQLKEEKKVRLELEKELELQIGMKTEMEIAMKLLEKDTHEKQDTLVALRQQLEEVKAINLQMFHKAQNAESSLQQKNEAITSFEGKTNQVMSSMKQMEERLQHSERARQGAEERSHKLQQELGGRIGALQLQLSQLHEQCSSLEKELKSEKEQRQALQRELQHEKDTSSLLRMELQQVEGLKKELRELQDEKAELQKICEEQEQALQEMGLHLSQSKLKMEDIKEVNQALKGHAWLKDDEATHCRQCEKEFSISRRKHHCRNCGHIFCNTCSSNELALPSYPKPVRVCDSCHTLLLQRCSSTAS
Chain of UniProt O43818 (O43818 whole entry, looked up): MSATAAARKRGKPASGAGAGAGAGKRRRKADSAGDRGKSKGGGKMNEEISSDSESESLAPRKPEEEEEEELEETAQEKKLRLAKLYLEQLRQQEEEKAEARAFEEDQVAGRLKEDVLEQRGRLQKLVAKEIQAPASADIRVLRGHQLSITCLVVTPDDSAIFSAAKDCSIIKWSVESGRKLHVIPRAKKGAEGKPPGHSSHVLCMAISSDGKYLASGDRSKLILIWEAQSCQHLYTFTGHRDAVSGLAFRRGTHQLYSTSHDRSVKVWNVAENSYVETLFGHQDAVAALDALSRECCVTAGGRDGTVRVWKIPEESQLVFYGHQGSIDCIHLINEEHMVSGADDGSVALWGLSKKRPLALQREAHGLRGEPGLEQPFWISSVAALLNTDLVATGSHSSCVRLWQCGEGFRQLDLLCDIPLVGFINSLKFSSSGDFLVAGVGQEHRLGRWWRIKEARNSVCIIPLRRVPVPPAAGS
Chain of UniProt Q9GZR1 (Q9GZR1 whole entry, looked up): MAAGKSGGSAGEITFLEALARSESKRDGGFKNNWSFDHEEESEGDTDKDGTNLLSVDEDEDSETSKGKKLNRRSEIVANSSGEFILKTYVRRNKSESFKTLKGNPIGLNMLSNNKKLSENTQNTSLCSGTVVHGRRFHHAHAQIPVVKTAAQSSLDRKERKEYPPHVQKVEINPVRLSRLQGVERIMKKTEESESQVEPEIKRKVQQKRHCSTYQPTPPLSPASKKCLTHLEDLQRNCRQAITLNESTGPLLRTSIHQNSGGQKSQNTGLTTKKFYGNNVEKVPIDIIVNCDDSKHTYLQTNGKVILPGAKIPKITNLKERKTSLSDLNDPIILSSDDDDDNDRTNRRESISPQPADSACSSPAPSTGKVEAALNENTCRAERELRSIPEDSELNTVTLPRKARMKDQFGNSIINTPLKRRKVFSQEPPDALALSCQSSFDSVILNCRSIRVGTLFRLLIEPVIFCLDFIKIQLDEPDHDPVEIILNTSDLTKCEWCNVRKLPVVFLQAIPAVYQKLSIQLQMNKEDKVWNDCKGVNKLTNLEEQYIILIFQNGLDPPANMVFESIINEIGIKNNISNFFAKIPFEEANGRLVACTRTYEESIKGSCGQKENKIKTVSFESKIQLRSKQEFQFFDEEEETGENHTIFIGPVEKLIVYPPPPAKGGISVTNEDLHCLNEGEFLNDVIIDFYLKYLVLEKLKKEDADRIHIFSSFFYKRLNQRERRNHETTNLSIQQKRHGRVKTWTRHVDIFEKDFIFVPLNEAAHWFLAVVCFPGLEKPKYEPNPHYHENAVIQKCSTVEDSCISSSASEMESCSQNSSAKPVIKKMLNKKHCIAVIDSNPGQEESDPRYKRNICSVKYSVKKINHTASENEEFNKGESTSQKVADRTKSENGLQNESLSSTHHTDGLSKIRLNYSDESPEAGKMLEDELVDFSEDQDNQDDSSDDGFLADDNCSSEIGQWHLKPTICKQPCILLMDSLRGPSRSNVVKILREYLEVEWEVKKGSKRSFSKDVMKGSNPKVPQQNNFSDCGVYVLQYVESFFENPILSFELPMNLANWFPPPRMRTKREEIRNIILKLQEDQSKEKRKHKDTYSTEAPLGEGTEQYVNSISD

Row | Target | log2 fold change (bafetinib) | log2 fold change [1] | log2 fold change (nilotinib) | log2 fold change [2] | log2 fold change (dasatinib) | log2 fold change [3] | log2 fold change [4] | log2 fold change [5] | log2 fold change (tipifarnib) | log2 fold change (mubritinib) | log2 fold change [6] | log2 fold change [7] | log2 fold change [8] | log2 fold change [9] | log2 fold change (entinostat) | log2 fold change (vorinostat) | log2 fold change (citarinostat) | log2 fold change (silmitasertib) | log2 fold change [10] | log2 fold change [11]
1 | RPS3A (UniProt P61247) | 0.243 | -0.031 | 0 | 0.201 | 0.099 | -0.033 | -0.127 | -0.045 | 0.096 | -0.058 | 0.01 | 0.084 | 0.164 | 0.035 | -0.04 | 0.041 | -0.071 | 0.017 | 0.088 | -0.131
2 | SAAL1 (UniProt Q96ER3) | -0.102 | 0.047 | -0.042 | 0.161 | -0.101 | 0.246 | -0.06 | 0 | -0.053 | 0.109 | -0.091 | 0.031 | -0.207 | -0.058 | 0.04 | 0.006 | 0.011 | 0.119 | -0.04 | -0.013
3 | RPS3 (UniProt P23396) | 0.219 | -0.004 | -0.009 | 0.193 | 0.063 | -0.056 | -0.132 | -0.028 | 0.075 | -0.045 | -0.006 | 0.05 | 0.117 | 0.033 | -0.055 | 0.015 | -0.035 | -0.008 | 0.029 | -0.145
4 | RNF14 (UniProt Q9UBS8) | -0.033 | 0.05 | -0.002 | -0.07 | -0.136 | -0.048 | -0.017 | 0.033 | -0.05 | 0.017 | -0.016 | -0.054 | -0.157 | 0.008 | 0.037 | 0.021 | -0.006 | 0.003 | -0.127 | -0.007
5 | RUFY1 (UniProt Q96T51) | -0.052 | 0.077 | -0.066 | -0.086 | -0.11 | 0.067 | -0.061 | 0.05 | -0.062 | -0.001 | 0.06 | -0.057 | -0.086 | -0.101 | 0.05 | 0.031 | 0.032 | 0.11 | 0.038 | -0.037
6 | SENP6 (UniProt Q9GZR1) | 0.015 | -0.015 | 0.007 | -0.038 | -0.028 | 0.063 | 0.046 | -0.013 | 0.025 | 0.053 | 0.011 | -0.009 | -0.073 | -0.023 | -0.019 | -0.021 | 0.04 | -0.118 | 0.027 | -0.049
7 | RRP9 (UniProt O43818) | -0.02 | -0.103 | 0.046 | -0.042 | 0.106 | -0.107 | -0.062 | -0.102 | 0.074 | -0.046 | 0 | 0.053 | 0.14 | 0.08 | -0.002 | -0.035 | 0.003 | 0.069 | 0.112 | -0.073
8 | RBM39 (UniProt Q14498) | 0.046 | 0.082 | -0.027 | -1.03 (active) | -0.1 | 0.055 | -0.041 | -0.012 | -0.03 | -0.043 | -0.141 | -0.079 | 0.023 | -0.152 | 0.02 | 0.062 | 0.105 | -0.083 | 0.049 | -0.144
9 | RNF187 (UniProt Q5TA31) | 0.009 | 0.088 | 0.029 | -0.041 | 0.022 | -0.001 | -0.105 | 0.006 | -0.07 | 0.102 | 0.004 | -0.056 | -0.033 | 0.07 | -0.019 | 0.095 | 0.054 | 0.012 | -0.061 | 0.035
